# Reference: paper PMC7862700, “An all-to-all approach to the identification of sequence-specific readers for epigenetic DNA modifications on cytosine”
# Assays:
# Experiment in all cases: DAPPL (digital affinity profiling via proximity ligation, sequencing); 10 mM Tris-HCl pH 7.5, 50 mM NaCl, 1 mM DTT, 4% glycerol, room temperature, 30 min; GST-TFs on glutathione beads, 16-mer random dsDNA library, 0.1% formaldehyde crosslink after washing; high values mean tight binding
# [1] = biological target: T1, FLI1 (Homo sapiens, UniProt Q01543 1-452); conditions: protein: recombinant; tags: N-terminal GST; dsDNA, one strand shown
# T1 sequence: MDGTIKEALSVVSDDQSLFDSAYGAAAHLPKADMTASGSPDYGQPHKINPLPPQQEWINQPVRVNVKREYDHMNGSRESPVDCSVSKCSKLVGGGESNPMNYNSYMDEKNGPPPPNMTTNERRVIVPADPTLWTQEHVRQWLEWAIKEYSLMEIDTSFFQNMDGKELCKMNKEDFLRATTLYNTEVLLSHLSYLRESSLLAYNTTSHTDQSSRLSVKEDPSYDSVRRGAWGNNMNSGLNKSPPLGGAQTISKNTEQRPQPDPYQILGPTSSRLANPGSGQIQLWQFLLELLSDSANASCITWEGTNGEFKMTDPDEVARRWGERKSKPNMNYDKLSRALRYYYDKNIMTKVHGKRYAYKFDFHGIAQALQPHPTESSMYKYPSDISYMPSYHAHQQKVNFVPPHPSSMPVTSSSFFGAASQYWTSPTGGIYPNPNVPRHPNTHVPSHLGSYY
# How it was run: (§1)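 After expression in yeast as GST fusions, human transcription factors were bound to glutathione beads, DNA-barcoded and mixed with a tag-only sample. The pools were incubated with 200 nmole of a 16-mer random double-stranded DNA library in Tris/NaCl/DTT/glycerol buffer (30 min, room temperature), washed and crosslinked with 0.1% formaldehyde. Proximity ligation with BsaI/T4 ligase ran for 1 h at 37 °C, before PCR amplification and sequencing on an Illumina NextSeq500. Binding signal is a hexamer's read frequency for a factor divided by its frequency for the tag-only sample.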
# [2] = biological target: T2, ELK1 (Homo sapiens, UniProt P19419 1-428); conditions: protein: recombinant; tags: N-terminal GST; dsDNA, one strand shown
# T2 sequence: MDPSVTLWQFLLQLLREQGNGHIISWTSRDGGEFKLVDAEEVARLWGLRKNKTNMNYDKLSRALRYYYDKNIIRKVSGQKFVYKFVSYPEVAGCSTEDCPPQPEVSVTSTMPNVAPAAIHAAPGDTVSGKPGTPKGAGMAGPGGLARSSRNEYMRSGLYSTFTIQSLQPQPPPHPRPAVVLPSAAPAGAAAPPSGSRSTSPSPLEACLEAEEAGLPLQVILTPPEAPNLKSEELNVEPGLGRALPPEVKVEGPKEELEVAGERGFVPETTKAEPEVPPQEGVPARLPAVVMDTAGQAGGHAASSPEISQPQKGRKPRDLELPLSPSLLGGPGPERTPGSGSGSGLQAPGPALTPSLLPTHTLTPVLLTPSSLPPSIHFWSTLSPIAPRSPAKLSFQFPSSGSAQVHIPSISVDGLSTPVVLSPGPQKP
# How it was run: as §1
# [3] = biological target: T3, GABPA (Homo sapiens, UniProt Q06546 1-454); conditions: protein: recombinant; tags: N-terminal GST; dsDNA, one strand shown
# T3 sequence: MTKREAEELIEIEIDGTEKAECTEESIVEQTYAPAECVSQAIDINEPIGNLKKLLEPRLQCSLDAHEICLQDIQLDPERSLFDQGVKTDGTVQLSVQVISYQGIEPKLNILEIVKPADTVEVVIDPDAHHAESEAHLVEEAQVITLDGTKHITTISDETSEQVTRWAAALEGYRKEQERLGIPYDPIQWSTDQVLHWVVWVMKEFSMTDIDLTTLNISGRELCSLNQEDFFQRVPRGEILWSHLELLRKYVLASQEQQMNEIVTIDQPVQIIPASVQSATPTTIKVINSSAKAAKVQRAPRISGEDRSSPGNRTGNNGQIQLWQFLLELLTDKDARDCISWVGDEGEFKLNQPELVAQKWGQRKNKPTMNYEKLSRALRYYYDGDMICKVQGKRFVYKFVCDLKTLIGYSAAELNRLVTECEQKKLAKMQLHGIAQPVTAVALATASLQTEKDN
# How it was run: as §1
# [4] = biological target: T4, ERG (Homo sapiens, UniProt P11308 1-479); conditions: protein: recombinant; tags: N-terminal GST; dsDNA, one strand shown
# T4 sequence: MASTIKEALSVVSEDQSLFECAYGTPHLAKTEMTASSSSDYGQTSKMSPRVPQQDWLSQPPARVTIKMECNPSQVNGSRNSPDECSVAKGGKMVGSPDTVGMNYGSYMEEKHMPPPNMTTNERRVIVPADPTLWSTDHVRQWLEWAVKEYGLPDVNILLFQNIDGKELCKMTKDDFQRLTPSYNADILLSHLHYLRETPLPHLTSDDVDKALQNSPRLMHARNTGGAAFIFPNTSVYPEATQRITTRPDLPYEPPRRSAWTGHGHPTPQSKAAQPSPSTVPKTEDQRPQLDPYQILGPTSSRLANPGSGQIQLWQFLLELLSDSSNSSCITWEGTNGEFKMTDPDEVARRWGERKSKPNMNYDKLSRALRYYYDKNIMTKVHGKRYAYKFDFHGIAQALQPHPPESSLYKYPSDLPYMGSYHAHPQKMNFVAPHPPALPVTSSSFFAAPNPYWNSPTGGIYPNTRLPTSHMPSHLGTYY
# How it was run: as §1
# [5] = biological target: ELF1 (Homo sapiens, UniProt P32519 1-619); conditions: protein: recombinant; tags: N-terminal GST; dsDNA, one strand shown
# Sequence of ELF1 (P32519 whole entry): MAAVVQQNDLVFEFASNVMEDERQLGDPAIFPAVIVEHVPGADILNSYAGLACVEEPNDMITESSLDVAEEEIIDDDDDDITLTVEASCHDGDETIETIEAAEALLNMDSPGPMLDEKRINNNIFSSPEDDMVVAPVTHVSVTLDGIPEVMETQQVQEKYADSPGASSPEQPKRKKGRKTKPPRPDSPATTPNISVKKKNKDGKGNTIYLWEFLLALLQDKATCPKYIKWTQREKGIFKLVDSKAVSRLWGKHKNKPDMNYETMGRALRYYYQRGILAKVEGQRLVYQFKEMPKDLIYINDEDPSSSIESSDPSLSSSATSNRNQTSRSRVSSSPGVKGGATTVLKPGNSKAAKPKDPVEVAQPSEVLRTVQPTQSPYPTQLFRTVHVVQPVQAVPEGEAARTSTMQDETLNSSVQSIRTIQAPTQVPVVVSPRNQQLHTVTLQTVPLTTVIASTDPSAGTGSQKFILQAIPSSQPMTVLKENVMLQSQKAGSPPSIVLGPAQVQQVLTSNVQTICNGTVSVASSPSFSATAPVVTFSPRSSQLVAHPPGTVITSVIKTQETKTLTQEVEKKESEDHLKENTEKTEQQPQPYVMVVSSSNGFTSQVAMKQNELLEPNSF
# How it was run: as §1
# [6] = biological target: T5, EHF (Homo sapiens, UniProt Q9NZC4 1-300); conditions: protein: recombinant; tags: N-terminal GST; dsDNA, one strand shown
# T5 sequence: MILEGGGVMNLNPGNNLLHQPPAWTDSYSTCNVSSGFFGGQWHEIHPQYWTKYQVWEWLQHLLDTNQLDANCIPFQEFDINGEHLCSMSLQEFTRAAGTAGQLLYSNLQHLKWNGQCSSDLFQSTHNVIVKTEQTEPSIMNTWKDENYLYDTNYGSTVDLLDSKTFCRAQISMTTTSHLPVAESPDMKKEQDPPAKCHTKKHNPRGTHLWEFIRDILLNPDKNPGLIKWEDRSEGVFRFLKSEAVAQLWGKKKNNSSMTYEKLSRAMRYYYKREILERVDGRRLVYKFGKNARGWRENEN
# How it was run: as §1
# [7] = biological target: SPI1 (Homo sapiens, UniProt P17947 1-270); conditions: protein: recombinant; tags: N-terminal GST; dsDNA, one strand shown
# How it was run: as §1
# [8] = biological target: SPIB (Homo sapiens, UniProt Q01892 1-262); conditions: protein: recombinant; tags: N-terminal GST; dsDNA, one strand shown
# Sequence of SPIB (Q01892 whole entry): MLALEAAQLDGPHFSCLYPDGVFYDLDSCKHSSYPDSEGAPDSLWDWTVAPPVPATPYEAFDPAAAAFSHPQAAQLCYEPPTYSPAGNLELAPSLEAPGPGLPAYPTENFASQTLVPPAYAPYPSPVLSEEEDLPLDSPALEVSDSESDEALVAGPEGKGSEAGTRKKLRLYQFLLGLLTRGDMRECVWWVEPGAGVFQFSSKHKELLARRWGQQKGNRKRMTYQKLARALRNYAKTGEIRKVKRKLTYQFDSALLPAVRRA
# How it was run: as §1
# [9] = biological target: T6, ELK3 (Homo sapiens, UniProt P41970 1-407); conditions: protein: recombinant; tags: N-terminal GST; dsDNA, one strand shown
# T6 sequence: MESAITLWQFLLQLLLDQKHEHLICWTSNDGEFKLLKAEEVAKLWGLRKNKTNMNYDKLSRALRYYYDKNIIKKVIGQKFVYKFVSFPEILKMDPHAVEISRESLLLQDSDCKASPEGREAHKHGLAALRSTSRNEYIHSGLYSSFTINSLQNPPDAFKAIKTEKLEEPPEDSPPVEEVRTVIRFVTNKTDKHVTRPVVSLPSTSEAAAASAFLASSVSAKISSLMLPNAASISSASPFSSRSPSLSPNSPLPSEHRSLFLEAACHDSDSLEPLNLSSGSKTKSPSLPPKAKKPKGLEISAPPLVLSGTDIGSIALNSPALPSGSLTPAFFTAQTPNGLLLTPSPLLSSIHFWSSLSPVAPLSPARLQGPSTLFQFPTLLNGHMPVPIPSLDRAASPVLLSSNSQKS
# How it was run: as §1
# [10] = biological target: T7, FEV (Homo sapiens, UniProt Q99581 1-238); conditions: protein: recombinant; tags: N-terminal GST; dsDNA, one strand shown
# T7 sequence: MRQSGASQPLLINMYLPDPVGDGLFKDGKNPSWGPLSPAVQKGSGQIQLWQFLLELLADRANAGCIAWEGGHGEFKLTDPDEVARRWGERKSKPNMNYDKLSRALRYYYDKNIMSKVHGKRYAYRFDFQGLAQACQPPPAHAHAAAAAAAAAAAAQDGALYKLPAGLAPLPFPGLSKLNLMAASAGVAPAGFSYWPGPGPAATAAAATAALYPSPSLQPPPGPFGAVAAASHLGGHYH
# How it was run: as §1
# [11] = biological target: ETV5 (Homo sapiens, UniProt P41161 1-510); conditions: protein: recombinant; tags: N-terminal GST; dsDNA, one strand shown
# Sequence of ETV5 (P41161 whole entry): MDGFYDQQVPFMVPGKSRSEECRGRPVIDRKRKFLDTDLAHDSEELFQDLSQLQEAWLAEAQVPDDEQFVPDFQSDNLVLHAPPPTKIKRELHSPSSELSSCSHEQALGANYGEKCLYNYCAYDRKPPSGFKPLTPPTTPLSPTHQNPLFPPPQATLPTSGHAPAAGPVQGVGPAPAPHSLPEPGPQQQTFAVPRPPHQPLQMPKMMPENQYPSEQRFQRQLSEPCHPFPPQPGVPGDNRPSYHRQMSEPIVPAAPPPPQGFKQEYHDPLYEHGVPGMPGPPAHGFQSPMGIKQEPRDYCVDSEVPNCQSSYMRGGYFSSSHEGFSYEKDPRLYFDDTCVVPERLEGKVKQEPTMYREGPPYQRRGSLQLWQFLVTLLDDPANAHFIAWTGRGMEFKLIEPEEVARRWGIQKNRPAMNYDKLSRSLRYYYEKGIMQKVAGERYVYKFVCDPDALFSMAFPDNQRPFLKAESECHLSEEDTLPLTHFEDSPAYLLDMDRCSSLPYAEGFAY
# How it was run: as §1
# [12] = biological target: HSF1 (Homo sapiens, UniProt Q00613 1-529); conditions: protein: recombinant; tags: N-terminal GST; chain copies: 3; dsDNA, one strand shown
# Sequence of HSF1 (Q00613 whole entry): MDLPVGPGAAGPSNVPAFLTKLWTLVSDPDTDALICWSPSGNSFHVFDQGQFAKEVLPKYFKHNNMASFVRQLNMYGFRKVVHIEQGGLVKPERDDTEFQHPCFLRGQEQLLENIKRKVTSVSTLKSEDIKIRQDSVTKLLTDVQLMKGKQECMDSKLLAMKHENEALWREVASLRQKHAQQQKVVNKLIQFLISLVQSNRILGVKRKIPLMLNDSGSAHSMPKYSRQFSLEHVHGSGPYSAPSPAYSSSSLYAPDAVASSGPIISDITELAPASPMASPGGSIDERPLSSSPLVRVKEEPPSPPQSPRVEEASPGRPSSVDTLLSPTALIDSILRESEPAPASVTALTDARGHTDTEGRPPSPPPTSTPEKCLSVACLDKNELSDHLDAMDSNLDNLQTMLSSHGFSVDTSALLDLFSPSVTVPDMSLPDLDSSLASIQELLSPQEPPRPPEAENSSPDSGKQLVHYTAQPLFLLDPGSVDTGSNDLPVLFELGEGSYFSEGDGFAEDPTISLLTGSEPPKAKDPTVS
# How it was run: as §1
# [13] = biological target: T8, SPIC (Homo sapiens, UniProt Q8N5J4 1-248); conditions: protein: recombinant; tags: N-terminal GST; dsDNA, one strand shown
# T8 sequence: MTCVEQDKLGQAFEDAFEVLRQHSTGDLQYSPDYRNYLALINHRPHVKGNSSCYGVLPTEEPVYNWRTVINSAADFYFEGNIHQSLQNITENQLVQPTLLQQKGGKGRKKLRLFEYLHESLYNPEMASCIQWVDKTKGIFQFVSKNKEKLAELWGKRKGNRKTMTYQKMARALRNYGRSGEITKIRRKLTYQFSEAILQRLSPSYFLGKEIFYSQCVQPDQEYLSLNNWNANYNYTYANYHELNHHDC
# How it was run: as §1
# [14] = biological target: ELF4 (Homo sapiens, UniProt Q99607 1-663); conditions: protein: recombinant; tags: N-terminal GST; dsDNA, one strand shown
# Sequence of ELF4 (Q99607 whole entry): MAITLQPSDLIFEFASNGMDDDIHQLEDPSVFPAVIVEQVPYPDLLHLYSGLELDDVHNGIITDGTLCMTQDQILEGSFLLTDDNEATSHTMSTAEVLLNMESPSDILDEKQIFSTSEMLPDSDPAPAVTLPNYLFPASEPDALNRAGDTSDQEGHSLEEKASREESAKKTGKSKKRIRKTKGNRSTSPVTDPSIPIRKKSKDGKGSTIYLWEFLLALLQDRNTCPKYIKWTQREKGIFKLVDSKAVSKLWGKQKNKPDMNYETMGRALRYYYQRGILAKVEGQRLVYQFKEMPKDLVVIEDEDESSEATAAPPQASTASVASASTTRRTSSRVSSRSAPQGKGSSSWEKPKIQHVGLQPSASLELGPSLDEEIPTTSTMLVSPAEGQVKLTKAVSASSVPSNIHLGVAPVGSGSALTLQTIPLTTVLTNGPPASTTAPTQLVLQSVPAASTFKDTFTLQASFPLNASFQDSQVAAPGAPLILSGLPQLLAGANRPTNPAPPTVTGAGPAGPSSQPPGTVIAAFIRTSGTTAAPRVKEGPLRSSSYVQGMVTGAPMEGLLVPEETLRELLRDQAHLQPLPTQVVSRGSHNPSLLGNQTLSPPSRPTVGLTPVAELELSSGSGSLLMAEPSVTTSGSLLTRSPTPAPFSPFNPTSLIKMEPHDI
# How it was run: as §1
# [15] = biological target: T9, ELK4 (Homo sapiens, UniProt P28324-2 1-405); conditions: protein: recombinant; tags: N-terminal GST; dsDNA, one strand shown
# T9 sequence: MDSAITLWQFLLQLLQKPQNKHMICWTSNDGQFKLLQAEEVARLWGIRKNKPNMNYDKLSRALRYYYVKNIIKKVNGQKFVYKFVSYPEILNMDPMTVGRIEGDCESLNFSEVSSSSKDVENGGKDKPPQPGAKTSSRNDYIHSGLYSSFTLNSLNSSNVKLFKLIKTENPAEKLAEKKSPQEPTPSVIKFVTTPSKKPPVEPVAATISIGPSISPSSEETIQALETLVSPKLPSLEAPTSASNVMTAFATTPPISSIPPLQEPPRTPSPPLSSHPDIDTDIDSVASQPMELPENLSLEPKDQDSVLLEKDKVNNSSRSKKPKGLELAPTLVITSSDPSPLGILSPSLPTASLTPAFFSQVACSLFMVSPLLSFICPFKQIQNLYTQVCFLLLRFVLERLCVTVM
# How it was run: as §1
# [16] = biological target: T10, ETV2 (Homo sapiens, UniProt O00321 1-342); conditions: protein: recombinant; tags: N-terminal GST; dsDNA, one strand shown
# T10 sequence: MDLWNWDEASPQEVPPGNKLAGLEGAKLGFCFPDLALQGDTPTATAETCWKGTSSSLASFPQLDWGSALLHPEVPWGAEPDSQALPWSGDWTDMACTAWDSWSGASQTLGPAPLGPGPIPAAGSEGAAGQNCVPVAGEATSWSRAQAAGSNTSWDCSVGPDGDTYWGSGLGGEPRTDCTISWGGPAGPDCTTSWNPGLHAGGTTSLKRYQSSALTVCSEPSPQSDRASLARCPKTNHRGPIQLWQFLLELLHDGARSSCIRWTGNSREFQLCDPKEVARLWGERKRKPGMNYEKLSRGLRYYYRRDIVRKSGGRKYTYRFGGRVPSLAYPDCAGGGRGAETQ
# How it was run: as §1
# [17] = biological target: T11, ELF3 (Homo sapiens, UniProt P78545 1-371); conditions: protein: recombinant; tags: N-terminal GST; dsDNA, one strand shown
# T11 sequence: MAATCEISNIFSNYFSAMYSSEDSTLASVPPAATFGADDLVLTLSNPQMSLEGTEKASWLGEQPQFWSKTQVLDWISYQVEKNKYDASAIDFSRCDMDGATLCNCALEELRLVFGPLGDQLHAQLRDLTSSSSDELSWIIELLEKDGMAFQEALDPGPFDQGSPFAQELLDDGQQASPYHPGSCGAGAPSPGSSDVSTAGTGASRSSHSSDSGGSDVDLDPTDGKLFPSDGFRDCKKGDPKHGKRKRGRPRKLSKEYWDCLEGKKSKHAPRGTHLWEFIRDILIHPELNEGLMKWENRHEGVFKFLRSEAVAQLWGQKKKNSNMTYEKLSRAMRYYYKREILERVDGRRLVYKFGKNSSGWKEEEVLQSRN
# How it was run: as §1
# [18] = biological target: ETV1 (Homo sapiens, UniProt P50549 1-477); conditions: protein: recombinant; tags: N-terminal GST; dsDNA, one strand shown
# Sequence of ETV1 (P50549 whole entry): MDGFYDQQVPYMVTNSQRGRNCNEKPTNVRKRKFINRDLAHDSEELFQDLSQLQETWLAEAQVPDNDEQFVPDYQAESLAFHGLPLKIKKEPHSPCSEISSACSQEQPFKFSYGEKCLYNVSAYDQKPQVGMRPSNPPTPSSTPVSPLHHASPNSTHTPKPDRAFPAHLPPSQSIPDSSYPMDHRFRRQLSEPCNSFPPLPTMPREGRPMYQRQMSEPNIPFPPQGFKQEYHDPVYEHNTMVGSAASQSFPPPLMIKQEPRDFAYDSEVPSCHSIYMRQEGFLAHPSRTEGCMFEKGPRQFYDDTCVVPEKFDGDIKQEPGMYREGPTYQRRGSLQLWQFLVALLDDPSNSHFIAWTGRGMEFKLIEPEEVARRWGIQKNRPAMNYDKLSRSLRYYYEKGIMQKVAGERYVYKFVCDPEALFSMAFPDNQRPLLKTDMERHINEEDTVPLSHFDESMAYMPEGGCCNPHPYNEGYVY
# How it was run: as §1
sequence,measurement,setting,value
GTTCAC,binding signal,[1],"1.23 fold enrichment (6-mer frequency, TF over GST control)"
same,binding signal,[2],"1.23 fold enrichment (6-mer frequency, TF over GST control)"
same,binding signal,[3],"1.32 fold enrichment (6-mer frequency, TF over GST control)"
same,binding signal,[4],"1.21 fold enrichment (6-mer frequency, TF over GST control)"
same,binding signal,[5],"1.16 fold enrichment (6-mer frequency, TF over GST control)"
same,binding signal,[6],"1.13 fold enrichment (6-mer frequency, TF over GST control)"
same,binding signal,[7],"1.18 fold enrichment (6-mer frequency, TF over GST control)"
same,binding signal,[8],"1.19 fold enrichment (6-mer frequency, TF over GST control)"
same,binding signal,[9],"1.18 fold enrichment (6-mer frequency, TF over GST control)"
same,binding signal,[10],"1.3 fold enrichment (6-mer frequency, TF over GST control)"
same,binding signal,[11],"1.2 fold enrichment (6-mer frequency, TF over GST control)"
same,binding signal,[12],"1.06 fold enrichment (6-mer frequency, TF over GST control)"
same,binding signal,[13],"1.09 fold enrichment (6-mer frequency, TF over GST control)"
same,binding signal,[14],"1.25 fold enrichment (6-mer frequency, TF over GST control)"
same,binding signal,[15],"1.29 fold enrichment (6-mer frequency, TF over GST control)"
same,binding signal,[16],"1.22 fold enrichment (6-mer frequency, TF over GST control)"
same,binding signal,[17],"1.12 fold enrichment (6-mer frequency, TF over GST control)"
same,binding signal,[18],"1.19 fold enrichment (6-mer frequency, TF over GST control)"
